# Pf growth 96h: P. falciparum growth inhibition at 96 hour, primary screen for plastid delayed-death inhibitors; 320,000 tested, 6.9% active; Potency, µM (highest dose often 28.7 µM), for inactives: at the highest dose activity change, negative = inhibition, most hits filed as inhibitors; AID 504834; P. falciparum luciferase reporter growth, 96 h; further: potency means the concentration at half of the fitted maximal effect; on the % scale 0 is the no-effect control and ±100 the full control effect
#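 Parasite growth measured via integrated firefly luciferase reporter in P. falciparum. Infected erythrocytes at 2% hematocrit, 0.05% parasitemia final were treated 96 hours at 37 C under 5% CO2, and luminescence was read.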
# Pf growth 48h: inhibits P. falciparum growth in the first generation, 48 h | Potency, µM (doses to about 28.7 µM), for inactives: at the top dose activity change, negative = inhibition, usual class: inhibitors | P. falciparum luciferase growth in erythrocytes, 48 h | 310,000 tested, 5.9% active; further: potency means the concentration at half of the fitted maximal effect; on the % scale 0 is the no-effect control and ±100 the full control effect
#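 Luminescence readout; reporter = integrated firefly luciferase in P. falciparum. RBC culture at 2% hematocrit, 0.1% parasitemia final, 37 C/5% CO2; decreased signal taken as growth inhibition.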
# Shiga inhibitor: inhibitors of Shiga toxin in Vero cells; 290,000 tested, 9.2% active; inhibition, % at 38.7 µM; Vero cells, Shiga toxin protein synthesis inhibition reporter; in the data active means inhibition mostly above about 28%, no sharp cut-off; inactive means mostly below about 43%; further: 0% is about no effect
# HCMV antiviral: blocks human cytomegalovirus replication. 410,000 tested, 4.5% active. HFF cells, HCMV-luciferase reporter, 72 h; stronger effect = lower value. AID 1259415. activity change, negative = inhibition, % at 57.5 µM; in the data active means activity change below about -60%; inconclusive means no clear call, values can overlap the other calls; inactive means above about -39%; further: on the % scale 0 is the no-effect control and ±100 the full control effect
#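 Human foreskin fibroblasts infected with luciferase-reporter HCMV at MOI 1 PFU/cell, compounds at two doses. Luciferase measured 72 h post infection; normalized to buffer-only basal and Salinomycin (10uM) controls.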
# Cycloheximide cs: counter-screen for Shiga toxin inhibitors: cycloheximide protein synthesis inhibition | cell reporter, cycloheximide protein synthesis inhibition counterscreen | 300,000 tested, 12% active | max response, % | AID 2314; in the data active means max response mostly above about 13%, no sharp cut-off; inactive means mostly below about 14%; further: read at 38.3 µM for the half of the compounds with a filed dose; 0% is about no effect
# * hit, by the source's call; ? = inconclusive; . = no result shown; + = active, no number; [ ] = another dose, or the depositor's remark. This is a sample that favours compounds with a hit; in the whole collection about 20% have one here. Unless noted, the call rests on the fitted dose curve; in most records, active means well fitted inhibition curve with a large enough effect; inconclusive means small, poorly fitted or top-dose-only effect, or another doubt; inactive means no such curve, though single readings can be large or run the other way.
SMILES,Pf growth 96h,Pf growth 48h,Shiga inhibitor,HCMV antiviral,Cycloheximide cs
CCOC(=O)NC(=O)/C(C#N)=C\Nc1sccc1C(=O)OC,-1.4%,-20.8%,31.1,-13.3,0.3
COc1cc(OC)c2ccc(=O)oc2c1C(CC(=O)N1CCOCC1)c1ccc2c(c1)OCO2 (stereo not given),?,-19.9%,5.3,-27.2,14.9
CC(=O)c1c(C)[nH]c(C(=O)OCC(=O)N(C)C)c1C,54.8%,34.5%,28.0,-2.4,7.4
O=S(=O)(c1ccc(OC(F)(F)F)cc1)N1CCC(O)(c2cccc(C(F)(F)F)c2)CC1,6.0%,?,2.6,3.6,6.9
O=c1[nH]sc2cc(F)ccc12,?,-3.3%,-10.0,-98.2*,14.4
Cc1cccc(NC(=S)NN2CCOCC2)c1C,?,.,14.8,70.4,8.7
O=C(COC(=O)C(Cc1ccccc1)NC(=O)c1ccc(Cl)cc1)c1ccc(Cl)cc1 (stereo not given),0.0%,-0.7%,-7.2,-34.5,9.4
CCOC(=O)c1c(C)n(Cc2ccc(F)cc2)c2ccc(O)cc12,-22.5%,?,-14.1,?,11.7
Cc1ccc(C)c(CS(=O)(=O)c2cn(CC(=O)N(C(C)C)C(C)C)c3ccccc23)c1,.,.,.,26.2,.
CCOC(=O)C1C(=O)CC(C)(O)C(C(=O)OCC)C1c1ccco1 (stereo not given),.,3.5%,-14.0,5.8,-5.5
O=C1[C@H]2[C@@H](c3ccc(F)cc3)N3C(=O)N(c4ccc(Br)cc4)C(=O)[C@@]3(Cc3ccccc3)[C@H]2C(=O)N1C1CCCCC1,3.7µM*,3.29µM*,-6.2,-18.5,1.3
CO[C@]12C(COC(N)=O)C3=C(C(=O)C(C)=C(N)C3=O)N1CC1NC12 (stereo not given in full),0.601µM*,0.239µM*,.,.,.
CCN=c1scc(-c2ccccc2)n1/N=C/c1ccccn1,-57.6%,28.0%,78.0*,.,41.2*
COc1ccc(-c2cc3ccccc3oc2=O)cc1NC(=O)c1ccc([N+](=O)[O-])o1,2.62µM*,?,15.5,-65.6*,8.7
C(C#CCCCCCCCCC[n+]1ccccc1)#CCCCCCCCCC[n+]1ccccc1,0.0928µM*,0.294µM*,-8.7,.,-3.2
O=C(CNC(=O)c1ccc(Cl)cc1Cl)OCc1nc2ccccc2s1,53.2%,8.9%,70.2,27.7,2.0
CCCCNC(=O)c1c(N)n(/N=C/c2ccccn2)c2nc3ccccc3nc12,1.47µM*,24.7%,9.3,.,14.3
COc1ccc(CCNCc2c(C(=O)O)c(C)n(Cc3ccccc3C)c2C)c(OC)c1,.,.,.,10.4,.
c1ccc(CN2CCC(Nc3ncnc4sccc34)CC2)cc1,?,10.7%,-5.0,-29.3,-1.4
CC(C)N1CCC(N2CCN(C/C=C/c3ccccc3)CC2CCO)CC1 (stereo not given),36.0%,?,-3.2,.,-1.7
COc1ccc(C(=O)NC2CCCCCC2)cc1S(=O)(=O)N1CCCc2ccccc21,10.4µM*,.,-4.1,-62.1*,10.6
Cc1ccc(C)c(NC(=O)CN(C)C(=O)c2ccc(-c3cccc(C(F)(F)F)c3)o2)c1,1.31µM*,1.85µM*,.,?,.
COC(=O)c1c(NC(=O)/C=C/c2ccc(OC)cc2)sc2c1CCC2,.,.,.,-17.0,.
O=C(CC1NCCNC1=O)Nc1cccc(F)c1 (stereo not given),.,.,.,-14.4,.
CCc1ccc(C(=O)COC(=O)C(CCSC)NC(=O)c2ccccc2)cc1 (stereo not given),-7.2%,10.6%,+,48.0,22.2*
SMILES,Pf growth 96h,Pf growth 48h,Shiga inhibitor,HCMV antiviral,Cycloheximide cs
O=C(Nc1ccc(Cl)cc1)N1CCC(c2nc(-c3ccc(F)cc3)no2)CC1,106.2%,?,53.1*,-90.7*,34.7*
Cc1ccccc1CCNC(=O)c1ccc(NC(=O)N2CC(C)Sc3ccccc32)cc1 (stereo not given),.,.,.,56.3,.
Cc1ccc(NC(=O)COC(=O)c2ccco2)cc1,43.2%,28.3%,54.1*,15.3,36.7*
CSCCC(NC(=O)c1ccccc1Cl)C(=O)NCCc1ccccn1 (stereo not given),.,.,.,0.0,.
CCCCn1c(N)c(N(CCOC)C(=O)c2ccc(N3CCCC3=O)cc2)c(=O)[nH]c1=O,8.1%,-0.7%,.,-100.7*,.
C/C(=N\NC(=O)c1ccccc1NC(=O)c1ccc(Cl)cc1)c1ccncc1,?,132.7%,-14.8,-28.0,-16.2
COc1ccc(C(=O)NC(Nc2ccc(C)cc2)C(Cl)(Cl)Cl)cc1 (stereo not given),41.3%,?,-4.1,-72.1*,-1.8
COc1ccccc1C(=O)NNS(=O)(=O)c1ccc(F)cc1,4.15µM*,3.3%,.,70.9,-1.1
NC(=O)C1CCN(c2nc(-c3ccc(Br)cc3)cs2)CC1,?,?,28.3,-38.5,19.8*
Cc1nn(Cc2ccccc2)c(C)c1/C=N/NC(=O)c1ccccc1O,?,?,99.1*,12.6,42.5*
Cc1cccnc1CNC(=O)C1(C)CCCN1CC(C)C (stereo not given),.,.,.,-37.4,.
c1coc(-c2nn3c(-c4ccco4)nnc3s2)c1,?,8.1%,11.9,-8.0,10.3*
COc1ccc(C(=O)OCC#CCSc2nnc(-c3cccc4ccccc34)o2)cc1,2.4%,17.4%,.,-14.6,.
Cc1cccc2cc(-c3ccccc3)c(-c3ccccc3)c[n+]12,1.31µM*,1.85µM*,15.7,-96.5*,-1.3
COc1ccc(S(=O)(=O)NCC2CCC(C(=O)NCc3cccnc3)CC2)cc1 (stereo not given),-4.2%,4.9%,-4.2,-13.8,6.0
CC(/C=C/c1ccccc1)=N/NC(=O)Cn1nnc(N)n1,2.2%,6.5%,29.7,?,-2.6
COc1ccc(C)c2sc(=NC(=O)c3ccccc3)n(C)c12,260.5%,180.6%,69.3*,168.1,18.4*
O=C(CCNc1cc(Cl)cc(Cl)c1)c1cccs1,111.3%,18.6%,42.5,-12.4,17.6*
Fc1ccccc1-c1csc(=Nc2cccnc2)n1CCCn1ccnc1,14.7µM*,7.38µM*,-4.8,-90.2*,1.5
CC1(Oc2cnc(Cl)c3ccccc23)CCN(Cc2ccc(OC(F)(F)F)cc2)C1 (stereo not given),.,.,.,10.2,.
COc1ccc(C(O)(C(C)C)C(CN2CCOCC2)c2ccc(Cl)cc2)cc1 (stereo not given),0.0%,8.28µM*,26.2,?,-1.4
Cc1cc(C(=O)COc2ccccc2C(N)=O)c(C)n1CC1CCCO1 (stereo not given),9.8%,75.6%,48.1,-62.0*,25.7*
O=C(c1ccccc1)N(Cc1ccco1)C1CCS(=O)(=O)C1 (stereo not given),15.6%,7.8%,-27.2,23.3,-3.3
O=C(NCc1cccnc1)c1ccc(Cn2c(=S)[nH]c3ccc(Br)cc3c2=O)cc1,?,?,13.3,-24.4,10.2
